Data on 32 molecules can be found in PubChem BioAssay AID2314 (National Center for Advancing Translational Sciences (NCATS), 2010).

SMILES strings stand for the structures. Out of some 300,000 compounds screened, about 37,000 (12%) were called active. For the sample, actives were picked, then their nearest neighbours and some compounds at random. Values without a mark were called inactive. Rule as the data show it: active = max response mostly above about 13% (no sharp cut-off); inactive = mostly below about 14%.

The nature of the experiment: Cycloheximide Counterscreen for Small Molecule Inhibitors of Shiga Toxin. Also: read at 38.3 µM for the half of the compounds with a filed dose; 0% is about no effect. As to conditions: cell reporter, cycloheximide protein synthesis inhibition counterscreen; stronger effect = higher value.
Turning to `COc1ccccc1CNC(=O)C1CCN(S(=O)(=O)c2ccc3c(c2)OCCO3)CC1`, the max response is -5.22%.
As to `COc1ccc(CN2CCCC(N3CCc4ccccc4C3)C2)c(O)c1` (configuration not stated), the max response was -0.856%.
For `CC(C)CNS(=O)(=O)c1ccc(OCC(=O)Nc2ccc3c(c2)OCO3)c(Cl)c1` the value was 5.31%.
`c1ccc(-n2ncc3c(N4CCCC4)ncnc32)cc1`: the max response was 8.89%.
As to `CCc1c(C)nc2cc(-c3cccs3)[nH]n2c1=O`, the max response is 29.6% (active).
Turning to `O=C(Nc1nnc(CCc2ccccc2)s1)C1CCCO1` (configuration not stated), the max response was 14.8% (active).
Next, `COc1ccccc1N1CCN(C(=O)C(=O)N/N=C/c2ccccc2F)CC1`: -0.733%.
Turning to `CCn1cc(CN2CCC(C(=O)Nc3cccc(-c4cccc(Cl)c4)c3)CC2)cn1`, the max response is -10.1%.
Regarding `COc1ccc(C2CC(c3cccs3)=Nc3ccccc3S2)cc1OC` (configuration not stated), the max response was 30.8% (active).
Take `FC(F)(F)c1ccc(CN2C[C@@H]3C(c4ccccc4)C4(c5ccccc5)CC3(C4)[C@H]2c2ccccc2)cc1` (some centres not stated): the max response is -2.46%.
With `COc1ccc(C)cc1N(CC(=O)NC(C)c1ccccc1)S(C)(=O)=O` (configuration not stated), the max response is 5.61%.
On to `COc1ccc(/C=C2\N=C3CCCN3C2=O)cc1`, for which the max response was 39.3% (active).
Regarding `CCCCCn1c(=O)c(C(=O)NCc2ccccn2)c(O)c2ccccc21`, the max response was -1.8%.
`CCOc1ccc2nc(NCCNS(=O)(=O)c3ccccc3)c(C#N)cc2c1`: the max response is 25.7% (active).
Consider `Cc1ccc([N+](=O)[O-])cc1S(=O)(=O)N1CCCN(C)CC1`, for which the max response was -0.621%.
For the molecule `O=C(/C=C\c1cn(-c2ccccc2)nc1-c1cccs1)N1CCOCC1`, the max response was 17.5% (active).
`Nc1nnc(SCn2nnc3ccccc3c2=O)s1`: the max response is 13.9%.
Take `CC(C)CNC(=O)COC(=O)/C=C/c1ccco1`: the max response is -2.86%.
Next, `O=C(c1cc(-c2cccc(O)c2)on1)N1CCc2ccccc2C1`: 7.88%.
As for `CCCn1c(NC(=O)C23CC4CC(CC(O)(C4)C2)C3)nc2ccccc21`, the max response is -2.34%.
Regarding `CCOC(=O)CNc1nc(Cl)nc(Nc2ccccc2)n1`, the max response was 45.2% (active).
With `CC1Sc2ccc(S(=O)(=O)CCC(=O)NCc3ccccc3Cl)cc2NC1=O` (configuration not stated), the max response is -2.98%.
For `Cc1cc(C(F)(F)F)n2ncc(-c3ccccc3)c2n1` the value was 6.21%.
As to `COc1ccc(NC(=O)N2CCCC2C(=O)NCc2ccccc2Cl)cc1` (configuration not stated), the max response is -3.43%.
For `COc1ccc(/C=N/OCc2ccccc2C#N)c(OC)c1`, the max response is 38% (active).
On to `Cc1c(CCO)sc[n+]1CC(=O)OC12CC3CC(CC(C3)C1)C2`, for which the max response was -2.92%.
As to `COc1ccc(/C=C/C(=O)Nc2ccc(C)cc2)cc1S(=O)(=O)N1CCOCC1`, the max response was 10.5%.
Take `CC(C)NC(=O)/C(C#N)=C\c1ccc(N(C)C)c(Br)c1`: the max response is 27.9% (active).
As for `O=C(CS(=O)(=O)c1ccccc1)Nc1ccc(S(=O)(=O)Nc2ccccn2)cc1`, the max response is -1.21%.
For the molecule `CC1CCN(CC(O)COc2ccc(C(=O)c3ccccc3)cc2)CC1` (configuration not stated), the max response was -1.82%.
On to `CCOc1ccc(CN2CCN(Cc3ccc4cc(F)ccc4n3)CC2CCO)cc1` (configuration not stated), for which the max response is -3.76%.
For `CN(CCOc1ccccc1)C(=O)c1cc(COc2c(F)cccc2F)on1` the value was 15.4%.
